The values that follow come from PubChem BioAssay (Tox21).

Assay [1] in a line: Nuclear factor erythroid 2-related factor 2/antioxidant responsive element (Nrf2/ARE) small molecule agonists: qHTS cell viability counter screen in human keratinocytes (AID 1919968; active means well fitted curve in the direction sought with a large enough effect in the repeat runs; an effect the other way counts as inactive or inconclusive; further: nearly all actives have a fitted effect of over 55% in size). Put shortly: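 HaCaT ARE reporter line, 1,500 cells/well; 5 h settle, 37 C/5% CO2; cpd in DMSO pinned; 23 h exposure; CellTiter-Fluor, 1 h; fluorescence.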
Assay [2] can be described thus: Nuclear factor erythroid 2-related factor 2/antioxidant responsive element (Nrf2/ARE) small molecule agonists: luciferase reporter gene qHTS assay in human keratinocytes (AID 1919969). Further: nearly all actives have a fitted effect of over 35% in size. Further: potency means the concentration at half of the fitted maximal effect. On the technique in general: Reporter assays use an easily measured gene product as a stand-in for the process of interest.
Assay [3] deals with Gonadotropin-releasing hormone receptor (Homo sapiens) (UniProt P30968). As to the kind of experiment: Human gonadotropin-releasing hormone receptor (GnRHR) small molecule agonists, calcium flux assay in GnRHR-HEK293 cells (AID 1920063). Further: nearly all actives have a fitted effect of over 35% in size. Further: potency means the concentration at half of the fitted maximal effect. Put shortly:
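GnRHR-HEK293, 1500 cells/well, 18 h 37 C/5% CO2; Ca dye 1 h 37 C; cpd pinned (DMSO), agonist mode; kinetic FL 480/540, 3 min, 1 s reads; 15 conc, n=3.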
(Calcium assays in cells follow changes in intracellular calcium, usually with a dye or a luminescent sensor.)

In assay [4] the target is KiSS-1 receptor (Homo sapiens) (UniProt Q969F8). As to the kind of experiment: Human kisspeptin (KISS1R) small molecule agonists, calcium flux assay in KISS1R-HEK293 cells (AID 1920064; active means well fitted curve in the direction sought with a large enough effect in the repeat runs; an effect the other way counts as inactive or inconclusive). Put shortly: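 Stable human KISS1R HEK293 line; 18 h plating, 37 C/5% CO2; calcium dye 1 h 37 C; compound pin transfer; kinetic fluorescence Ex/Em 480/540, 3 min.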
Assay [5] is described as follows: G protein-coupled receptor (GPCR) small molecule agonists, calcium flux assay: HEK293 wild type cell line counter screen (AID 1920065). Put shortly: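 Kinetic fluorescence at Ex/Em 480/540, recorded every second over 3 min, served as the read-out after compound addition. Each compound was tested at 15 concentrations in triplicate on cells pre-loaded with calcium dye for 1 h.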

The nature of assay [6]: p53 small molecule agonists, cell-based qHTS assay with human liver microsomes: qHTS cell viability counter screen (AID 1963579). Further: nearly all actives have a fitted effect of over 45% in size. Put shortly:
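p53RE-bla cells (4,000/well) were pre-incubated 5 h at 37 C, then given compounds in DMSO plus human liver microsomes (0.5 mg/mL final) and NADPH (0.5 mg/mL final) for 16 h at 37 C. Viability was read by CellTiter-Glo luminescence.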
(Quantitative high-throughput screening tests each substance at several concentrations.)

Assay [7] can be described thus: p53 small molecule agonists, cell-based qHTS assay with rat liver microsomes: qHTS cell viability counter screen (AID 1963580). Further: nearly all actives have a fitted effect of over 45% in size. Put shortly: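 p53RE-bla HCT-116 cells (4,000/well) rested 5 h at 37 C, then given Tox21 compounds in DMSO with rat liver microsomes (0.5 mg/mL final) plus NADPH (0.5 mg/mL final) for 16 h at 37 C. Viability read by CellTiter-Glo luminescence after 30 min at room temperature.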

For assay [8], the target named is 5-hydroxytryptamine receptor 2A (Homo sapiens) (UniProt P28223). As to the kind of experiment: 5-hydroxytryptamine receptor 2A (HTR2A) small molecule antagonists, cell-based qHTS assay (AID 1963586). Further: nearly all actives have a fitted effect of over 45% in size. Put shortly:
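Antagonist-mode intracellular calcium assay: DOI (4 nM) added after 5 min compound pre-incubation at room temperature to dye-loaded HTR2A-CHO cells. Fluorescence followed for 3 min, sampled every second.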

Assay [9] shares this target. As to the kind of experiment: 5-hydroxytryptamine receptor 2A (HTR2A) small molecule agonists, cell-based qHTS assay (AID 1963587). Further: nearly all actives have a fitted effect of over 30% in size. Put shortly:
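HTR2A-CHO cells, plated 18 h at 37 C/5% CO2, dye-loaded 1 h at 37 C; compounds in DMSO added by pin tool (agonist mode). Intracellular calcium flux read as kinetic fluorescence on FDSS over 2 min at 1 s intervals.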

In assay [10] the target is Muscarinic acetylcholine receptor M1 (Homo sapiens) (UniProt P11229). As to the kind of experiment: Cholinergic receptor muscarinic 1 (CHRM1) small molecule antagonists, cell-based qHTS assay (AID 1963588). Further: nearly all actives have a fitted effect of over 40% in size. Put shortly: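 CHRM1-CHO calcium-flux assay, antagonist mode. Cells were seeded 18 h, dye-loaded 1 h at 37 C and given compound for 5 min at RT, then acetylcholine was added at 50nM. FDSS fluorescence was read 3 min; 15 concentrations, three runs.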

Assay [11] has the same target. As to the kind of experiment: Cholinergic receptor muscarinic 1 (CHRM1) small molecule agonists, cell-based qHTS assay (AID 1963589). Further: nearly all actives have a fitted effect of over 35% in size. Put shortly: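 Human M1 in stable CHO line; 18 h plating, 1 h dye load 37 C; cpd added (agonist mode); Ca2+ fluorescence kinetic read, 1 s intervals; 15 conc, 3 runs.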
A short description of assay [12]: cAMP Responsive Elements (CRE) small molecule agonists, cell-based qHTS assay (AID 1963590). Put shortly:
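HEK 293T CRE-bla, 2,000 cells/well, 18 h preincubation 37 C/5% CO2; cpds (DMSO) pinned, 3 h; LiveBLAzer B/G FRET substrate, 2 h RT.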

Assay [13] in a line: cAMP Responsive Elements (CRE) small molecule antagonists, cell-based qHTS assay (AID 1963591; active means well fitted inhibition curve with a large enough effect in the signal ratio in the repeat runs, not every such curve was filed as active; the % refers to the signal ratio). Put shortly: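 Beta-lactamase reporter read by FRET substrate (LiveBLAzer B/G) after 2 h at room temperature. CRE-bla HEK293T cells had received compound plus 0.25 uM (final) NKH477 for 3 h at 37 °C.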
Assay [14] concerns the target Beta-2 adrenergic receptor (Homo sapiens) (UniProt P07550). The assay can be described thus: Adrenergic beta2 receptor (ADRB2) small molecule antagonists, cell-based qHTS assay (AID 1963592). Further: series mostly up to about 92 µM; nearly all actives have a fitted effect of over 50% in size. Put shortly: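 Cells (CHO, stable ADRB2 overexpression) incubated 18-20hr at 37C; compounds added from DMSO; agonist mix (1nM isoproterenol, 100uM IBMX, 25uM Ro-20-1724) added; 0.5hr RT; d2-cAMP and anti-cAMP-cryptate added; 1hr RT; 665/615 nm read.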

The target of assay [15] is D(2) dopamine receptor (Homo sapiens) (UniProt P14416). The assay can be described thus: Dopamine D2 receptor (DRD2) small molecule agonists, cell-based qHTS assay (AID 1963594). Further: nearly all actives have a fitted effect of over 35% in size. Put shortly:
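HEK293 cells stably expressing DRD2 were cultured 24 h at 37 C, then given Ro20-1724 (0.1 mM final) and compounds for 10 min at room temperature. NKH477 (200nM) was then added for 30 min. cAMP was read by HTRF.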

Assay [16] has the same target. As to the kind of experiment: Dopamine D2 receptor (DRD2) small molecule antagonists, cell-based qHTS assay (AID 1963595; active means well fitted inhibition curve with a large enough effect in the signal ratio in the repeat runs, with a control signal flat; the % refers to the signal ratio). Put shortly:
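HEK293 cells stably expressing DRD2, preincubated with 0.1 mM Ro20-1724 and compounds 10 min, were stimulated with 200 nM NKH477 plus 12 nM quinpirole for 30 min at room temperature; cAMP measured by HTRF (665/620 nm).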

A short description of assay [17]: p53 small molecule agonists, cell-based qHTS assay: qHTS cell viability counter screen (AID 1963581). Further: nearly all actives have a fitted effect of over 45% in size. Put shortly:
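HCT-116 p53RE-bla cells, 4,000/well, plated 5 h before compound pin transfer; 16 h at 37 C; bla substrate 2 h RT; then CellTiter-Glo, 30 min RT, luminescence.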

Assay [18] addresses Beta-2 adrenergic receptor (Homo sapiens) (UniProt P07550). The assay can be described thus: Adrenergic beta2 receptor (ADRB2) small molecule agonists, cell-based qHTS assay (AID 1963593).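 Further: CHO cells stably overexpressing human ADRB2.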 Put shortly:
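CHO cells stably over-expressing ADRB2 were plated overnight at 37C, then dosed with compounds plus a stimulation mix containing 100uM IBMX and 25uM Ro-20-1724 for 0.5hr at room temperature. cAMP was measured by HTRF competition, 1hr.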

Assay [19] can be described thus: p53 small molecule agonists, cell-based qHTS assay (AID 1963582; active means well fitted activation curve with a large enough effect in the signal ratio in the repeat runs, not every such curve was filed as active; the % refers to the signal ratio). Put shortly:
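Reporter line: p53RE-bla. Pre-incubation 5 h, 37 C, 5% CO2; compound (DMSO, pin tool) 16 h, 37 C; B/G FRET substrate 2 h RT; fluorescence intensity read.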

Records with an inconclusive call do not appear. Calls of active or inactive are those of the source. Unless noted, the call rests on the fitted dose curve.

Sequence of Gonadotropin-releasing hormone receptor (Homo sapiens) (P30968 whole entry, looked up): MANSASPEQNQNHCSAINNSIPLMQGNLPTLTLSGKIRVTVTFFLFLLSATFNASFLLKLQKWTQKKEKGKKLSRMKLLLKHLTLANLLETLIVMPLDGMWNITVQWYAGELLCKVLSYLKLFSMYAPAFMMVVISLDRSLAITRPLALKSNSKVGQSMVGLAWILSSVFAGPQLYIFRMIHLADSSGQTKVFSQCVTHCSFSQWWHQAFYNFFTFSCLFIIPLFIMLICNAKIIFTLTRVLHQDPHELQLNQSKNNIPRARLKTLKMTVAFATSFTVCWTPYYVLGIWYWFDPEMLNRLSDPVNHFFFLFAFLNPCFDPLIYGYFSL
Sequence of D(2) dopamine receptor (Homo sapiens) (P14416 whole entry, looked up): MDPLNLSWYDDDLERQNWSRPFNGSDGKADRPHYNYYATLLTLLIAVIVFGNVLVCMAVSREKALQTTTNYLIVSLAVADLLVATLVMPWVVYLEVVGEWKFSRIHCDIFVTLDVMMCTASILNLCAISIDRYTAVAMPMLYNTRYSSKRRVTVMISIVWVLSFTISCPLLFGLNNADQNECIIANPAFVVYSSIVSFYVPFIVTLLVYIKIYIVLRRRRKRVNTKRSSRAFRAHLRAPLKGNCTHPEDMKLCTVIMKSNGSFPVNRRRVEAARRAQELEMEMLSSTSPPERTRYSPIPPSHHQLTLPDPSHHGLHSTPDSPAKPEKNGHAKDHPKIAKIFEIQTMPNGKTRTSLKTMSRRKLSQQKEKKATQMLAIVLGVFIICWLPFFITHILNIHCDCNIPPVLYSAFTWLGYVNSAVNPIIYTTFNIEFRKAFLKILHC
Sequence of 5-hydroxytryptamine receptor 2A (Homo sapiens) (P28223 whole entry, looked up): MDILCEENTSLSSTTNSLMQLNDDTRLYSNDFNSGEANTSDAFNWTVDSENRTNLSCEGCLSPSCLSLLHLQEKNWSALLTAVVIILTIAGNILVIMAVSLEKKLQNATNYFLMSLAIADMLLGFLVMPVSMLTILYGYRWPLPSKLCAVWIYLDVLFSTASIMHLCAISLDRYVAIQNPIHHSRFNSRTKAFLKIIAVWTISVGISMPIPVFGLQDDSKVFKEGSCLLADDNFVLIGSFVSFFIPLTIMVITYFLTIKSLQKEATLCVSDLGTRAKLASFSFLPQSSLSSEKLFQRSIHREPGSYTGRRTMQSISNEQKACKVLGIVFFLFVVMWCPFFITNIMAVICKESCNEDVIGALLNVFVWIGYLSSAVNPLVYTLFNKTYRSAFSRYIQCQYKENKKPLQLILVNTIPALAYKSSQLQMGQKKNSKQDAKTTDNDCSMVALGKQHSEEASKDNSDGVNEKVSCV
Sequence of Muscarinic acetylcholine receptor M1 (Homo sapiens) (P11229 whole entry, looked up): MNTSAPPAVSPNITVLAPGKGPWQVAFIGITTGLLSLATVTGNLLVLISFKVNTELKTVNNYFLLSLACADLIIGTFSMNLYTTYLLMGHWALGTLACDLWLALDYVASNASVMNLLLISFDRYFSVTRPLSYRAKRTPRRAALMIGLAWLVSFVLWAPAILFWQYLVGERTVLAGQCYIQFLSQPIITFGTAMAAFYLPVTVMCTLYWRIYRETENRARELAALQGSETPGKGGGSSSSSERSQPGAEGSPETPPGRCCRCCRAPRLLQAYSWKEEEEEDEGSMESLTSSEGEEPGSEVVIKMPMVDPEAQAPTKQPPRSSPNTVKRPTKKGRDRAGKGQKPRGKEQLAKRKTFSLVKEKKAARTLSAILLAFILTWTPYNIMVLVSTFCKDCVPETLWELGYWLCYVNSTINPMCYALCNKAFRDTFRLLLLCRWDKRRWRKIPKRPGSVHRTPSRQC
Sequence of Beta-2 adrenergic receptor (Homo sapiens) (P07550 whole entry, looked up): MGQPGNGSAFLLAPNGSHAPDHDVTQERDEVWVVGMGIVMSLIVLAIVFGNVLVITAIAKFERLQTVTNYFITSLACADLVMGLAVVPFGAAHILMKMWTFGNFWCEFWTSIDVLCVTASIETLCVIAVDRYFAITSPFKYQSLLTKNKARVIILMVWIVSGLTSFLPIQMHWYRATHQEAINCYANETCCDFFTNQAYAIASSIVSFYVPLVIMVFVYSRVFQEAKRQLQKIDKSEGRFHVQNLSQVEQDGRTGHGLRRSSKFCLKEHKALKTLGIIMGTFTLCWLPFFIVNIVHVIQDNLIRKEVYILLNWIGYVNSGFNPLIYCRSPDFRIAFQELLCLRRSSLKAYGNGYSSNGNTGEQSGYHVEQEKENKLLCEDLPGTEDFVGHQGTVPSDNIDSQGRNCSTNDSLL
Sequence of KiSS-1 receptor (Homo sapiens) (Q969F8 whole entry, looked up): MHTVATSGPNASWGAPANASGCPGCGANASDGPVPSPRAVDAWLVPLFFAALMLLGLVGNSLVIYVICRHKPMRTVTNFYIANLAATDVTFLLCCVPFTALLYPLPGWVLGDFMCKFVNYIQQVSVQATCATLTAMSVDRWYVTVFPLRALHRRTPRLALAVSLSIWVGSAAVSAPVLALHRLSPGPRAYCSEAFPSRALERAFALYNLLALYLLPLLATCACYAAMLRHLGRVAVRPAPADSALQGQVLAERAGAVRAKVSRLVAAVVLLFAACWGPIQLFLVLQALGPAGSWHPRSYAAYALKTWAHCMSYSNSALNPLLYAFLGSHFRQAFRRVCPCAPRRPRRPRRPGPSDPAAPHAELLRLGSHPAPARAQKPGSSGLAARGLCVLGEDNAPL

On to `CCOC(=O)NC(O)C(Cl)(Cl)Cl` (stereo not drawn), for which the Potency entry in [1], in assay [2], in assay [3], in [4], in [5] and in assay [6] was “inactive” each time. For the same compound, the Potency entry in assay [7], in assay [8], in [9], in assay [10], in assay [11] and in [12] was “inactive” in each case. In addition, the Potency entry in assay [13], in [14], in assay [15] and in assay [16] was “inactive” throughout.
On to `COC(=O)C1=CCCN(C)C1`, for which the Potency result in assay [1], in assay [2], in assay [4], in assay [5], in assay [6] and in assay [7] was “inactive” each time. Moreover, the Potency result in [17], in assay [8], in [9], in assay [12], in assay [13] and in assay [14] was “inactive” in each case. For the same compound, the Potency entry in [18], in assay [15] and in assay [16] was “inactive” each time. Also, in assay [3], the Potency was 1.07 µM (active).
For `CN(C)C1CSSSC1`, the Potency entry in assay [1], in assay [3], in assay [4], in assay [5], in assay [6] and in assay [7] was “inactive” each time. For the same compound, the Potency entry in assay [17], in assay [8], in assay [9], in [10], in assay [12] and in [14] was “inactive” throughout. Besides, the Potency entry in [18], in [15] and in assay [16] was “inactive” throughout. Also, in [2], the Potency is 61.1 µM (active).
Turning to `N#Cc1c2ccccc2cc2ccccc12`, the Potency result in assay [1], in [2], in assay [3], in assay [4], in [5] and in assay [6] was “inactive” throughout. The Potency entry in assay [7], in assay [17], in assay [8], in [9], in [10] and in assay [14] was “inactive” in each case. Further, the Potency entry in [15] is “inactive”.
In the case of `CCOP(=S)(OCC)SC(CCl)N1C(=O)c2ccccc2C1=O` (stereo not drawn), the Potency result in assay [1], in assay [3], in assay [4], in [5], in assay [6] and in assay [7] was “inactive” throughout. Besides, the Potency entry in [17], in [8], in assay [9], in assay [11], in assay [15] and in [16] was “inactive” in each case. Further, the Potency in assay [2] is 30.6 µM (active).
Regarding `CCC(Cl)CCl` (stereo not drawn), the Potency entry in [1], in [2], in [3], in [4], in assay [5] and in assay [6] was “inactive” throughout. Further, the Potency result in [7], in [17], in [8], in assay [11], in [12] and in [13] was “inactive” each time. Also, the Potency entry in assay [14], in assay [18], in assay [15] and in [16] was “inactive” in each case.
In the case of `CCN[C@@H](C)Cc1cccc(C(F)(F)F)c1`, the Potency result in assay [1], in assay [2], in [3], in [4], in [5] and in [6] was “inactive” in each case. The Potency result in assay [7], in [13] and in [16] was “inactive” in each case.
Regarding `CCOP(=S)(OCC)Oc1cc(-c2ccccc2)on1`, the Potency entry in [1], in assay [2], in [3], in [4], in assay [5] and in assay [7] was “inactive” in each case. Further, the Potency result in assay [17], in assay [19], in assay [8], in assay [9], in [11] and in [14] was “inactive” throughout. In addition, the Potency entry in assay [15] and in assay [16] was “inactive” in each case.
For `NNCc1ccccc1`, the Potency entry in assay [1], in assay [2], in [3], in assay [4], in assay [5] and in assay [7] was “inactive” each time. Further, the Potency entry in assay [17], in assay [8], in [9], in assay [11], in assay [12] and in [13] was “inactive” in each case. Besides, the Potency result in assay [14], in assay [15] and in assay [16] was “inactive” each time.
